# In PubChem BioAssay (NCI):
# Compounds without any hit were thinned out: in the full panel of roughly 83,000, 20% have a hit.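 Results are percent growth after 48 hours of single-concentration exposure. 100 means growth as in untreated cells, lower positive values show inhibition; negative values down to -100 show cell death.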 A number with no mark means an inactive call. The source made the active and inactive calls. Rule for the calls: active = growth percent below 10; inactive = the rest.
# Key:
# Test in all cases: NCI-60 one-dose screen, 48 h (100 = growth as untreated, 0 = no growth, -100 = all killed)
# Conditions in all cases: 10 µM unless noted
# [1] = tested on: HCT-15 colon
# [2] = tested on: HT29 colon
# [3] = tested on: SNB-75 CNS
# [4] = tested on: SNB-19 CNS
# [5] = tested on: U251 CNS
# [6] = tested on: PC-3 prostate
# [7] = tested on: SK-MEL-5 melanoma
# [8] = tested on: UACC-62 melanoma
# [9] = tested on: LOX IMVI melanoma
# [10] = tested on: SK-MEL-28 melanoma
# [11] = tested on: EKVX NSCLC
# [12] = tested on: SN12C renal
# [13] = tested on: UO-31 renal
# [14] = tested on: TK-10 renal
# [15] = tested on: ACHN renal
# [16] = tested on: CAKI-1 renal
# [17] = tested on: A498 renal
# [18] = tested on: CCRF-CEM leukemia
# [19] = tested on: MOLT-4 leukemia
Compound,growth [1],growth [2],growth [3],growth [4],growth [5],growth [6],growth [7],growth [8],growth [9],growth [10],growth [11],growth [12],growth [13],growth [14],growth [15],growth [16],growth [17],growth [18],growth [19]
CCN1CCN(Cc2ccc(Cc3ncc(F)c(-c4cc(F)c5nc(C)n(C(C)C)c5c4)n3)nc2)CC1,32.9%,13.2%,21.2%,47.8%,45.7%,38.7%,34.2%,69.1%,-80.4% (active),64.4%,59.6%,48.9%,11.8%,35.1%,27.3%,24%,34.5%,22.3%,13.4%
CN1CCN(c2ccc(OC(F)(F)F)c(Nc3ncc4c(n3)-c3c(c(C(N)=O)nn3CCO)CC4)c2)CC1,10.7%,10.3%,7.72% (active),23.4%,25.4%,36.8%,23.4%,35.9%,25.6%,88.7%,35.7%,25.9%,35.3%,53.5%,37.1%,28.4%,-5.99% (active),18.2%,18.3%
COc1ccc(F)c(F)c1C(=O)c1cnc(NC2CCN(S(C)(=O)=O)CC2)nc1N,3.08% (active),-25.5% (active),-66.1% (active),12.6%,0.678% (active),0.205% (active),-42.1% (active),-44.5% (active),6.39% (active),-35.3% (active),2.22% (active),14.5%,-3.94% (active),-7.34% (active),5.94% (active),13.1%,-53.4% (active),7.13% (active),6.48% (active)
O=c1[nH]ccc2c(S(=O)(=O)N3CCCNCC3)cccc12,93.3%,82.2%,54.6%,97.4%,101%,86.9%,109%,70.1%,90.6%,67%,65.4%,69.2%,40.6%,26%,41.7%,55.5%,36.3%,89.1%,84.9%
C=CC(=O)Nc1cc(Nc2nccc(-c3cn(C)c4ccccc34)n2)c(OC)cc1N(C)CCN(C)C,-63.9% (active),-61.2% (active),-6.88% (active),-7.94% (active),-72.7% (active),-52.6% (active),-96.5% (active),-68.8% (active),-84.6% (active),-87.2% (active),-46.2% (active),-59.3% (active),-83.2% (active),-17.1% (active),-95.4% (active),-86.4% (active),-58.3% (active),-17.1% (active),-52.7% (active)
N[C@@H]1CCCN(c2c(/C=C3\SC(=O)NC3=O)cccc2-c2ccccc2)C1,63.9%,55%,-14.1% (active),1.97% (active),13.9%,47.5%,55%,62.2%,72.6%,73.8%,62.6%,65%,31.9%,78.6%,73.2%,73.6%,75%,55.3%,31.1%
Nc1c(Cl)cccc1[N+](=O)[O-],104%,111%,104%,103%,103%,98.4%,104%,101%,103%,106%,104%,103%,90.4%,125%,104%,104%,101%,101%,99.6%
Cc1c(Cn2c(C)nc3c(C(=O)O)cc(N4CCOCC4)cc32)cccc1C(F)(F)F,44.5%,69.5%,61.3%,118%,104%,68.2%,104%,65.5%,101%,80.9%,101%,95.7%,47%,84.1%,77.1%,91.7%,-17% (active),79.6%,60.2%
c1cn2cc(-c3ccc4cn[nH]c4c3)nc(Nc3ccc(N4CCOCC4)cc3)c2n1,66.5%,32.7%,-3.9% (active),50.3%,41.5%,43.3%,71.4%,53.3%,56.4%,63%,83.9%,41.3%,65.1%,76.1%,39%,39.4%,68.7%,66.9%,61.8%
CC(C)NC[C@@H](C(=O)N1CCN(c2ncnc3c2[C@H](C)C[C@H]3O)CC1)c1ccc(Cl)cc1,71.2%,27.4%,8.53% (active),26.7%,28.4%,33%,72.4%,44.6%,66.8%,55.6%,72%,64.4%,53.7%,32.2%,68.7%,45.1%,-21.7% (active),22.5%,23.3%
CCn1c(-c2nonc2N)nc2c(C#CC(C)(C)O)ncc(OC[C@H]3CCCNC3)c21,82.4%,56.2%,2.75% (active),67.8%,41.8%,56.1%,91.7%,79.8%,44.1%,45.8%,91.9%,55.7%,50.7%,46.2%,78.4%,54.5%,42.3%,28.7%,18.5%
Cn1cnc(-c2cc3nccc(Oc4ccc(NC(=S)NC(=O)Cc5ccccc5)cc4F)c3s2)c1,85.3%,62.6%,78.6%,96.6%,79.7%,81.3%,76.7%,93.8%,94.5%,98.3%,109%,54.1%,72.2%,85.1%,80.4%,80.8%,62.9%,58.6%,69.4%
CN1CCN(CC(=O)Nc2ccc(-c3nc4ccccc4s3)cc2)CC1,52.9%,39.6%,73.1%,89.7%,67.5%,83.6%,73.7%,-35.8% (active),-33.7% (active),33.8%,83.7%,77.7%,57.5%,94.8%,71.2%,73.5%,59.5%,63.7%,78%
CNC(=O)c1cc(COc2nnc(Nc3ccc(Cl)cc3)c3ccoc23)ccn1,70.1%,71%,-39.3% (active),19.6%,15.1%,34.5%,-0.858% (active),47.8%,15.5%,52.5%,56.7%,38.9%,-3.27% (active),33%,23.4%,28.2%,62.6%,98.2%,73.6%
CCCCCCCC12Cc3ccccc3C1=Nc1c(c3ccccc3n1C)C2=O (centres undefined),91.7%,58.8%,89.2%,95%,88.5%,78.2%,90.8%,74.8%,87.8%,113%,98.8%,92.1%,57.5%,102%,93.3%,79.7%,86.4%,83.6%,78.3%
CC(C)CC(=O)Nc1n[nH]c2c1CN(C(=O)C1CCN(C)CC1)C2(C)C,78.8%,-1.54% (active),-19.8% (active),11.5%,2.91% (active),16.1%,-35.7% (active),-19.1% (active),9.19% (active),9.19% (active),57.8%,19.2%,80.9%,49.2%,54.2%,39.8%,7.55% (active),7.27% (active),4.42% (active)
